Rows were chosen to be rich in hits. Some 4.1% of all compounds tested hit in one or more screens of this group.
DAX1 inh-1: inhibitors of human orphan nuclear receptor DAX1 (NR0B1); HEK293 Gal4-DAX1 luciferase reporter, luminescence; inhibition, % at 6.75 µM; hit rate 0.99% among 340,000; AID 504766;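 active = inhibition above the mean over all tested compounds plus 3 SD, cut at about 4.2% in these data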;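 note: inhibition shows as a rise in luminescence from relieved DAX1 repression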
Target sequence (P51843 207-470 limits assumed): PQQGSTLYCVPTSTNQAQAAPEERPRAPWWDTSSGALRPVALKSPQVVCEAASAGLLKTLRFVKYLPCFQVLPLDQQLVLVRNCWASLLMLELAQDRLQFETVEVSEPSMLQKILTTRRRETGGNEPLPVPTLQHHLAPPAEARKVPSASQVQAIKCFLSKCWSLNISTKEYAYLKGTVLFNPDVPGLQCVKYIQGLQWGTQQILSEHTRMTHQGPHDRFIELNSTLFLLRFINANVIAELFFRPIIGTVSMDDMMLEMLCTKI
DAX1 inh-2: inhibitors of DAX1 repression of SF-1 activated StAR promoter | HEK293T StAR-luciferase reporter, SF-1/DAX-1 repression relief | inhibition, % at 6.8 µM | hit rate 1.1% among 370,000 | AID 652010;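 active = inhibition above the mean over all tested compounds plus 3 SD, cut at about 3.6% in these data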;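 note: higher inhibition means more luminescence from relief of DAX-1 repression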
hcDAF12 agonist: activators of H. contortus DAF-12 nuclear receptor | hit rate 1.4% among 370,000 | AID 652067 | HEK293 hcDAF-12 lit1-tk-luc reporter, luminescence; 0% DMSO, 100% Δ7-dafachronic acid | activation, % at 6.8 µM;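 active = activation above the mean of all tested compounds plus 3 SD, cut at about 5.5% in these data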
ssDAF12 agonist: S. stercoralis DAF-12 activation, primary screen. hit rate 1% among 370,000. AID 652126. activation, % at 6.8 µM. HEK293 ssDAF-12/GRIP1 lit1-tk-luc reporter, luminescence; % of 3 µM dafachronic acid response;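 active = activation above the mean over all tested compounds plus 3 SD, cut at about 0.9% in these data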
hgDAF12 agonist: activates the H. glycines DAF-12 receptor ligand-binding domain. HEK293 GAL4-hgDAF12 UAS-luciferase reporter, agonist luminescence; normalized to butyrate control. activation, % at 6.8 µM. hit rate 1.8% among 370,000. AID 687014;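 active = activation above a cutoff set at the mean of all screened compounds plus 3 SD, cut at about 10% in these data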
DAX1 inh confirm: NR0B1 (human) inhibition, confirmation; inhibition, % at 6.8 µM; hit rate 87% among 2,400; HEK293T StAR-promoter luciferase reporter, SF-1/DAX-1 repression; shares compounds with DAX1 inh-2;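 active = inhibition above the average of every tested compound plus 3 SD, cut at about 3.8% in these data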;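 note: active compounds raise luminescence by relieving repression of the StAR reporter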
SF1 AF2mut Luc: nonselective inhibitor or artifact in SF-1 mutant DAX1 counter-screen; inhibition, % at 6.8 µM; HEK293 StAR-luciferase, SF-1 AF2 mutant, luminescence; shares compounds with DAX1 inh-2; hit rate 78% among 2,400;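 active = inhibition above the mean of all tested compounds plus 3 SD, cut at about 3% in these data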
LXRb hcDAF ctr: counter-screen for hcDAF-12 agonists: agonists of human LXR-beta; shares compounds with hcDAF12 agonist; HEK293 Gal4-LXR tk-luc reporter, luminescence, 24 h; normalized: DMSO 0%, positive control 100%; activation, % at 6.8 µM; 3,400 tested, under 10 active; AID 743027;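 active = mean percent activation of the reporter above a cutoff set as the average over tested compounds plus their standard deviation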
hcDAF12 ag: hcDAF-12 agonism, confirmation assay; shares compounds with hcDAF12 agonist; HEK293 hcDAF-12 lit1-tk-luc reporter, luminescence; % of Δ7-dafachronic acid response; activation, % at 6.8 µM; hit rate 61% among 3,400;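 active = mean activation across triplicate tests above the threshold derived from the earlier primary screen, cut at about 5.5% in these data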
hgDAF12 conf: hgDAF-12 agonism, confirmation assay; AID 743050; HEK293 GAL4-hgDAF12 luciferase reporter, agonist mode; percent of butyrate response; hit rate 80% among 3,300; shares compounds with hgDAF12 agonist; activation, % at 6.8 µM;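 active = mean activation over triplicate wells above the hit cutoff derived from the earlier primary screen, cut at about 11% in these data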
LXRb DAF12 ctr: LXR-beta agonism as DAF-12 counter-screen. activation, % at 6.8 µM. 3,300 tested, under 10 active. shares compounds with hgDAF12 agonist. HEK293 Gal4-LXR luciferase reporter, 24 h;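 active = mean activation of the triplicate above a set limit carried over from the primary screen, none filed active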
Numbers stand for hits; . = inactive; / = no result shown.

SMILES	DAX1 inh-1	DAX1 inh-2	hcDAF12 agonist	ssDAF12 agonist	hgDAF12 agonist	DAX1 inh confirm	SF1 AF2mut Luc	hgDAF12 conf	LXRb DAF12 ctr	others
O=C(Nc1ccc2c(c1)OCO2)c1ccncc1	.	.	.	.	.	/	/	/	/
Cc1ccc(-c2nc3ncccn3c2NC(=O)Nc2ccc(F)cc2)cc1	/	.	.	.	.	/	/	/	/
COc1ccc(C2CC(c3ccc(Cl)cc3)=NN2c2ccc(S(N)(=O)=O)cc2)cc1 (centres undefined)	.	.	.	.	.	/	/	/	/
CCCCn1c(SCC(=O)NCc2ccc(OC)c(C(=O)O)c2)nc2cc(S(N)(=O)=O)ccc21	.	.	.	.	.	/	/	/	/
O=C(O)c1cccc(N2C(=O)c3ccc4c5c(ccc(c35)C2=O)C(=O)N(c2cccc(C(=O)O)c2)C4=O)c1	.	.	.	.	.	/	/	/	/
CC(=O)Oc1oc(-c2ccccc2)nc1C=Nc1ccccc1	.	.	.	.	.	/	/	/	/
COc1ccccc1Cc1c(-c2ccccc2)nc2ccc(C)cn12	/	5.2	.	.	16.9	.	4.3	.	.
Cc1cccc(NC(=O)c2ccc(OC3CSC3)cc2)c1	.	4.8	.	.	16.1	7.8	4.0	16.0	.
C[C@H](CO)N1C[C@H](C)[C@@H](CN(C)Cc2ccc(C(=O)O)cc2)OCCCC[C@H](C)Oc2ccc(NC(=O)CCC(F)(F)F)cc2C1=O	/	.	.	.	.	/	/	/	/
CCOc1cc(-c2nnc(-c3ccco3)o2)cc(OCC)c1OCC	.	.	.	.	.	/	/	/	/
CC(C)C[C@@H]1Cc2[nH][nH]c(=O)c2[C@H](c2ccc(Cl)cc2)O1	/	.	.	.	.	/	/	/	/
N=C1N(c2ccccc2)C(=S)C(=Nc2ccccc2)N1c1ccccc1	.	8.6	9.8	.	17	.	.	.	.	LXRb hcDAF ctr=.;hcDAF12 ag=.
Cc1cc(C(=O)CSc2cccc[n+]2[O-])c(C)n1-c1ccccc1	.	8.1	7.5	.	15.6	17.4	7.8	13.4	.	LXRb hcDAF ctr=.;hcDAF12 ag=7.2
CCC[C@H]1[C@@H](NC(=O)NCC)CC[C@@]23CCCN2C(=O)CCC[C@@H]13	/	/	.	.	.	/	/	/	/
C/C(=N\NC(=O)c1ccccc1F)c1cccc(NC(=O)c2ccc(C)cc2)c1	.	5.0	.	.	13	.	.	.	.
CC(=O)N(c1ccccc1)c1nnc(-c2cnc(C)cn2)s1	.	8.4	.	.	14	9.5	9.2	11	.
COC(=O)[C@]12C[C@H](CC(=O)N3CCN(C(=O)c4ccco4)CC3)C(=O)N(Cc3cccc4ccccc34)C1=C[C@H](C(C)(C)C)O[C@@H]2C	/	.	.	.	.	/	/	/	/
O=c1[nH]c(=O)n(C2CC(O)C(CO)O2)cc1I (centres undefined)	.	13	.	.	15	23	9.3	16	.
COc1cccc(-c2sc3ccc(OC)cc3c2-c2ccc(OCCN3CCOCC3)cc2)c1	.	.	.	.	.	/	/	/	/
Cc1ccc(-c2nc3ccc(C)cn3c2CC2CCCCC2)cc1	/	7.2	10.0	2.2	20.6	3.8	3.2	11.3	.	LXRb hcDAF ctr=.;hcDAF12 ag=9.1
COc1ccc(C(=O)NN/C(=N/S(=O)(=O)c2ccc(C)cc2)c2ccccc2)cc1	.	4.6	.	0.9	13.9	9.2	4.4	18.7	.
O=C(Nc1ccccn1)C1COc2ccccc2O1 (centres undefined)	.	.	.	.	.	/	/	/	/
c1ccc2c(c1)CC/C2=N/Nc1nc2ccccc2[nH]1	.	7.3	.	.	13.8	11.1	10.9	.	.

Bioassay records as filed in PubChem.
